# Measured values published in PubChem BioAssay AID449762 (Southern Research Specialized Biocontainment Screening …, 2010).
# The campaign covered roughly 330,000 compounds. About 1,900 (0.58%) were called active. About 4% were inconclusive and are not listed. Not all results are given here. Results with a measured potency or affinity are listed apart. Unmarked numbers belong to inactive results. No stated cut-off is given here; in the data, inconclusive means inhibition above about 70% without an active follow-up result; inactive means below that.
# Assay: M. tuberculosis growth inhibition, HTS (AID 449762);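 further: bacterial growth assessed after seven days of incubation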
# Details: M. tuberculosis H37Rv growth inhibition, 7H9 media; at 25 µM; hits give high values
row,SMILES,inhibition
1,COc1ccc(Cl)cc1NC(=O)CSc1nnc(-c2ccco2)o1,-2.66%
2,O=C(OCC(=O)N1CCCCC1)c1c[nH]c(=O)[nH]c1=O,-1.77%
3,COc1ccccc1C(=O)NC(CCSC)C(=O)NNC(=O)c1ccccc1O (stereo not drawn),-6.8%
4,CC(C)(C)C(=O)O/N=C(\N)c1ccc(Oc2cc(Cl)cc(Cl)c2)c([N+](=O)[O-])c1,0.8%
5,CCCCN1CC(O)=C(c2nc3ccccc3[nH]2)C1=N,-10.6%
6,COc1ccc(NC(=O)N(C)C[C@H]2Oc3ccc(NC(=O)Cc4ccccc4)cc3C(=O)N([C@H](C)CO)C[C@@H]2C)cc1,-4.97%
7,COc1ccc(C(=O)NCC(c2ccc3c(c2)OCO3)N2CCN(c3ccc(OC)cc3)CC2)cc1 (stereo not drawn),7.52%
8,O=C(COc1ncnc2cc([N+](=O)[O-])ccc12)NC1CCCCC1,-3.77%
9,CCOC(=O)c1ccc(NC(=O)CSc2nc(C)nc3c2c(=O)n(C)c(=O)n3C)cc1,-9.19%
10,CCCC/C(=N/O)c1c(C)[nH]c2ccccc12,-0.42%
11,CCc1sc2nc(SCC(=O)Nc3cc(C)on3)n(-c3cccc(OC)c3)c(=O)c2c1C,-0.05%
12,COc1ccc2c(c1)CCc1c(C(=O)Nc3c(C)nn(Cc4ccccc4)c3C)noc1-2,0.29%
13,Cc1c(NC(=O)c2noc3c2CCc2ccccc2-3)c(=O)n(-c2ccccc2)n1C,43%
14,CC(C)(C)c1nnc(NC(=O)CCS(=O)(=O)Cc2ccccc2)s1,-8.95%
15,O=C(Cc1ccc(Br)cc1)NC1CCSC1=O (stereo not drawn),-3.33%
16,O=C(c1cccs1)N1CCN(c2cccc(Cl)c2)CC1,0.26%
17,O=C(Cn1ccsc1=NC(=O)C(F)(F)F)c1ccccc1,-3.48%
18,CC(=O)NC12CC3CC(C1)CC(C(=O)Nc1nc4ccc(S(C)(=O)=O)cc4s1)(C3)C2,-8.67%
19,CC(=O)NC12CC3CC(C1)CC(C(=O)Nc1nccs1)(C3)C2,-0.32%
20,Cc1ccc2c(c1)c(C1=NC(=S)NC1=O)c(O)n2C,-2.95%

row,SMILES,inhibition
1,Cn1c(O)c(C2=c3ccccc3=NC2=O)[nH]c1=S,37%
2,C/C(=N\NC(=O)c1ccc(Cn2cc([N+](=O)[O-])cn2)o1)c1cccc(NC(=O)c2cccnc2)c1,-0.38%
3,Clc1cccc(C2Nc3cccc4cccc(c34)N2)c1,11.6%
4,O=C(c1ccccc1)c1ccc(OCCCCN2CCCCC2)cc1,3.79%
5,O=C(c1ccccc1)c1ccc(OCCCN2CCCC2)cc1,-9.38%
6,Cc1nc(Nc2c(Cl)cccc2Cl)sc1C(=O)Nc1ccccc1,12%
7,Cc1nc(Nc2ccccc2)sc1C(=O)Nc1ccccc1,7.98%
8,CC(NC(=O)/C(C#N)=C/c1cccs1)c1ccccc1 (stereo not drawn),-1.56%
9,CCOCCN1CCN(c2nnc3n2-c2ccc(Cl)cc2C(c2ccccc2Cl)=NC3)CC1,4.83%
10,Clc1ccc2c(c1)C(c1ccccc1Cl)=NCc1nnc(Br)n1-2,6.91%
11,Cn1c(=O)c2c(nc(SCCN3CCOCC3)n2C)n(C)c1=O,1%
12,O=C(c1ccc(Oc2ccc([N+](=O)[O-])cc2)cc1)N1CCCCCC1,20.3%
13,O=C(CCc1ccc(Oc2cc([N+](=O)[O-])cc([N+](=O)[O-])c2)cc1)NC1CCCC1,30.8%
14,Cc1cc(C)nc(OC(C(=O)O)C(OCC(C)C)(c2ccccc2)c2ccccc2)n1 (stereo not drawn),-3.41%
15,Cc1cccc(C(=O)NC2CC(C)(C)NC(C)(C)C2)c1,-6.34%
16,Cc1ccc(S(=O)(=O)/N=C2/NC(=O)/C(=C/c3ccc(Br)o3)S2)cc1,-2.8%
17,COC(=O)c1ccc(CSc2nnc(CNC(=O)c3ccccc3F)o2)o1,4.26%
18,Cc1c(C2(O)CCCCC2)[nH]c2cc(C(F)(F)F)ccc12,15.3%
19,CCc1c(C2(O)CCCCC2)[nH]c2ccc(C#N)cc12,5.4%
20,Cc1nn(S(=O)(=O)c2ccc(C(C)C)cc2)c(C)c1S(=O)(=O)N1CCOCC1,-4.31%

row,SMILES,inhibition
1,Cc1nn(CC(=O)NCCCN2C(C)CCCC2C)c(=O)c2cc3occc3n12 (stereo not drawn),5.96%
2,CCCc1nc([N+](=O)[O-])c(S(=O)(=O)c2ccccc2)n1CC(C)C,10%
3,CCCn1c(CC)nc([N+](=O)[O-])c1Sc1ccc(C)cc1,-12%
4,Cc1ccc(NC(=O)CN(C)C(=O)/C=C/c2ccc3c(c2)OCO3)cc1,6.72%
5,CN(CC(=O)Nc1ccc(OC(F)(F)F)cc1)C(=O)/C=C/c1ccco1,5.57%
6,CCCCc1c(O)nc(SCC(=O)N2CCCCC2)[nH]c1=O,17.7%
7,COc1ccc(-c2nnc(SCC(=O)NC3CCCC3)n2C)cc1,-3.82%
8,Cc1ccc(C(=O)/C=C/c2ccc3c(c2)OCO3)o1,1.84%
9,Cc1ccc(C(=O)/C=C/c2ccccc2)o1,4.37%
10,CC1CCCCN1S(=O)(=O)c1cccc2nonc12 (stereo not drawn),-1.08%
11,Cc1nn(Cc2ccccc2Cl)c2sc(C(=O)NC(C)(C)C)cc12,30.5%
12,CCC(CC)NC(=O)c1cc2c(C)nn(Cc3ccccc3Cl)c2s1,-1.27%
13,CCCNC(=O)CCNC(=O)c1ccc(C(C)(C)C)cc1,-4.92%
14,CCCCNC(=O)CCNC(=O)c1ccc(C(C)(C)C)cc1,-8.34%
15,O=C(CSc1nnc(-c2c[nH]c3ccccc23)o1)N(Cc1ccccc1)c1ccc(F)cc1,-6.56%
16,Cc1nc(SCc2nc3ccccc3[nH]2)c2oc3ccc(Br)cc3c2n1,18%
17,Cc1ccccc1CN1C(=O)[C@@H]2Cc3c([nH]c4ccccc34)C(C)(C)N2C1=O,8.29%
18,Cc1ccccc1CN1C(=O)[C@H]2Cc3c([nH]c4ccccc34)C(C)(C)N2C1=O,-6.56%
